PfM18AAP inh-1 – blocks P. falciparum M18 aspartyl aminopeptidase; recombinant PfM18AAP, H-Glu-NHMec fluorogenic cleavage; inhibition, % at 7.35 µM; 1.2% of 290,000 active; AID 1822;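 active = inhibition above the campaign mean inhibition over all tested compounds plus 3 SD, cut at about 28% in these data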;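 note: 0% = plate median of test compound wells and 100% = 2 mM ZnCl2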
Rce1 inhib – yeast Ras-converting enzyme inhibition. Q03530. calls only. 0.27% of 290,000 active. yeast membranes, quenched prenylated peptide cleavage fluorescence. AID 2563;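 active = fall in fluorescence gain of 50% or more versus controls, with final raw signal at or below 3038400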;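 note: plate controls were neutral control wells for no effect and wells lacking membranes for full effect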
Target sequence (Q03530 whole entry, looked up): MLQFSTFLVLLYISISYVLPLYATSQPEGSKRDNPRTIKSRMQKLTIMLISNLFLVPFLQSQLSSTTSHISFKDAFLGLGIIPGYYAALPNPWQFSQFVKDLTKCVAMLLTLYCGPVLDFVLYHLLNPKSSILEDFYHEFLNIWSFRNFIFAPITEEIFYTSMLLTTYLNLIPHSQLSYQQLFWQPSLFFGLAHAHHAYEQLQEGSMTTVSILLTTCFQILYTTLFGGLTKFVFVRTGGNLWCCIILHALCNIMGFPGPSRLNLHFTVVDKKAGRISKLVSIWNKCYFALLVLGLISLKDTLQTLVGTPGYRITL
Kir21 inh – Kir2.1 (mouse) channel inhibition; P35561; HEK293-Kir2.1, FluxOR thallium flux fluorescence; stronger effect = lower value; B-score at 10 µM; 0.85% of 310,000 active; AID 1672;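 active = fluorescence ratio B-score at or below minus 3 SD of library scores, with starting-brightness B-score within 2 SD, cut at about -4.2 in these data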;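 note: channel flux triggered by added potassium and thallium sulfate stimulus; B-score of peak minus minimum fluorescence over baseline after thallium stimulus; more negative B-score means stronger Kir2.1 block with less thallium influx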
Target sequence (P35561 whole entry, looked up): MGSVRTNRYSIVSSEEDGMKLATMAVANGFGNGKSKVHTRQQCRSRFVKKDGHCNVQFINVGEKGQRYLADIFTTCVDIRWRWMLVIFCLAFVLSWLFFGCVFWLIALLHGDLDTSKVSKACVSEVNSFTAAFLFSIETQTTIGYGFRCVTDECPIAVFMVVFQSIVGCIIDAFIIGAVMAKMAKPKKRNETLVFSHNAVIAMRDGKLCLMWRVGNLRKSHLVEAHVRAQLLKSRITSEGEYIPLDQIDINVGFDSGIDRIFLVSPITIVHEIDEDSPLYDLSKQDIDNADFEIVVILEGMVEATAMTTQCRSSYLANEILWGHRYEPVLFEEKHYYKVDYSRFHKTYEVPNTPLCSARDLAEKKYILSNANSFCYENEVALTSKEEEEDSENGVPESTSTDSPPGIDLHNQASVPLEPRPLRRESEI
DNA FID counter – fluorescent intercalator displacement, NS3 helicase counter-screen; AID 1845; DNA fluorescent intercalator displacement, fluorescence; 0.17% of 290,000 active; inhibition, % at 7.9 µM; in the data active = inhibition above about 37%;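 note: 0% = vehicle and 100% = reference compound; higher means more ethidium bromide displaced from hairpin DNA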
PfM18AAP inh-2 – PfM18AAP inhibition, confirmation. shares compounds with PfM18AAP inh-1. recombinant PfM18AAP, H-Glu-NHMec fluorogenic cleavage. inhibition, % at 7.35 µM. 28% of 2,400 active;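 active = mean inhibition over replicate wells above the hit cutoff set for the earlier primary screen, cut at about 29% in these data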;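 note: 0% = median of test compound wells and 100% = 2 mM ZnCl2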
CTSL1 confirm – counter-screen for PFM18AAP inhibitors: confirmation of human cathepsin L inhibitors; AID 2178; inhibition, % at 5.96 µM; 2,400 tested, under 10 active; purified cathepsin L1, Z-Leu-Arg-MCA fluorescence; shares compounds with PfM18AAP inh-1;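 active = average inhibition across replicates above the hit cutoff set in the earlier primary screen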;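 note: 0% = median of test compound wells and 100% = Z-Phe-Ala-diazomethylketone 1 µM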
* marks the source's active call; other numbers are inactive results. Most compounds without a hit are left out; they make up all but 2.3% or so of the library.

Results for N#C/C(=C/c1ccc(O)c(O)c1)C(=O)NCc1ccc(Cl)cc1 ?
PfM18AAP inh-1: 38.3*; Rce1 inhib: inactive; Kir21 inh: 0.25; DNA FID counter: 9.0; PfM18AAP inh-2: 5.4; CTSL1 confirm: 0.0

How did Cc1cc(C(=O)CSc2nc(N)cc(N)n2)c(C)n1-c1cccc(F)c1 do in these assays?
PfM18AAP inh-1: 34.4*; Rce1 inhib: inactive; Kir21 inh: -2.6; DNA FID counter: -8.9; PfM18AAP inh-2: -37.3; CTSL1 confirm: -3.8

Results for Cc1ccc2nc3cc([N+](=O)[O-])cc([N+](=O)[O-])c3cc2c1 ?
PfM18AAP inh-1: 3.0; DNA FID counter: -0.8

What do the screens show for `N#CC1=C(c2ccccc2)/C(=C/c2ccccc2)OC1=O`?
PfM18AAP inh-1: 10.3; Rce1 inhib: inactive; Kir21 inh: -0.08; DNA FID counter: -4.2

How did Cc1ccc(S(=O)(=O)Cc2cc(F)c([N+](=O)[O-])cc2[N+](=O)[O-])cc1 do in these assays?
PfM18AAP inh-1: 20.5; Rce1 inhib: inactive; Kir21 inh: -0.24; DNA FID counter: -3.0

How did COc1ccccc1-c1csc(NC(=O)c2ccc(N3C(=O)CCC3=O)cc2)n1 do in these assays?
PfM18AAP inh-1: 0.3; Rce1 inhib: inactive; Kir21 inh: -1.73; DNA FID counter: -22.7

How did Oc1ccc(/C=N/Nc2ccc(Cl)nn2)c(O)c1O do in these assays?
PfM18AAP inh-1: 65.1*; Rce1 inhib: inactive; Kir21 inh: -0.76; DNA FID counter: -11.2; PfM18AAP inh-2: 49.0*; CTSL1 confirm: -0.8

How did N#Cc1c(-c2ccncc2)c2c([nH]c1=S)CCCC2 do in these assays?
PfM18AAP inh-1: 10.5; Rce1 inhib: inactive; Kir21 inh: -0.02; DNA FID counter: 0.3

How did Nc1ccc(O)cc1C(=O)OCC(=O)c1ccc(C2CCCCC2)cc1 do in these assays?
PfM18AAP inh-1: 35.5*; Rce1 inhib: inactive; Kir21 inh: -0.08; DNA FID counter: -11.9; PfM18AAP inh-2: -21.1; CTSL1 confirm: -1.9

What do the screens show for `O=C(OCn1cncn1)c1ccc(Cl)cc1Cl`?
PfM18AAP inh-1: 53.2*; Rce1 inhib: inactive; Kir21 inh: 1.55; DNA FID counter: -3.0; PfM18AAP inh-2: 29.0*; CTSL1 confirm: 6.4

What do the screens show for `CCOC(=O)c1c(NC(=O)C2CCCO2)sc(C(=O)OC(C)(C)C)c1C` (configuration not stated)?
PfM18AAP inh-1: 34.8*; Rce1 inhib: inactive; Kir21 inh: 0.86; DNA FID counter: 3.9; PfM18AAP inh-2: 6.6; CTSL1 confirm: 4.5

Results for O=C(NC1CCCC1)C(c1ccncc1)N(C(=O)Cn1nnc(-c2ccccc2F)n1)c1cccc(F)c1 (configuration not stated) ?
PfM18AAP inh-1: -1.7; Rce1 inhib: inactive; Kir21 inh: -0.57; DNA FID counter: -3.3

How did O=C(O)Cc1sc(Nc2ccc(Cl)cc2)nc1-c1cccs1 do in these assays?
PfM18AAP inh-1: 32.7*; Rce1 inhib: inactive; Kir21 inh: -0.28; DNA FID counter: 7.2; PfM18AAP inh-2: -30.0; CTSL1 confirm: 0.8

Results for Clc1ccccc1N1CCN(Cc2c[nH]c3ccccc23)CC1 ?
Rce1 inhib: inactive; Kir21 inh: -1.77

What do the screens show for `O=[N+]([O-])c1cccc(S(=O)(=O)NCCCn2ccnc2)c1`?
PfM18AAP inh-1: 1.3; Rce1 inhib: inactive; Kir21 inh: -0.56; DNA FID counter: 0.0

What do the screens show for `COc1cccc(-n2c(=O)c3ccccc3n3c(=S)[nH]nc23)c1`?
PfM18AAP inh-1: 36.0*; Rce1 inhib: inactive; Kir21 inh: 1.3; DNA FID counter: -12.3; PfM18AAP inh-2: 17.1; CTSL1 confirm: -2.3

How did CCN(CC)c1ccc(N=Cc2cc(Br)ccc2O)cc1 do in these assays?
PfM18AAP inh-1: 36.7*; Rce1 inhib: inactive; Kir21 inh: 1.36; DNA FID counter: -13.5; PfM18AAP inh-2: -18.1; CTSL1 confirm: -4.9

What do the screens show for `NS(=O)(=O)c1ccc(NC(=S)NNC(=O)c2ccc(Br)o2)cc1`?
PfM18AAP inh-1: 33.0*; Rce1 inhib: inactive; Kir21 inh: 0.66; DNA FID counter: -7.2; PfM18AAP inh-2: -2.4; CTSL1 confirm: -1.2

How did O=C(CC(=O)N/N=C/c1ccc(O)cc1)N/N=C/c1ccc(O)cc1 do in these assays?
PfM18AAP inh-1: 14.3; Rce1 inhib: inactive; Kir21 inh: -0.44; DNA FID counter: -4.4

How did Cc1nn(C)c(-c2n[nH]c(=S)n2-c2ccccc2)c1Cl do in these assays?
PfM18AAP inh-1: 32.2*; Rce1 inhib: inactive; Kir21 inh: -0.04; DNA FID counter: -16.2; PfM18AAP inh-2: -9.5; CTSL1 confirm: -6.5

What do the screens show for `O=C(O)CCC(=O)Nc1ccc(N2CCCCCC2)cc1`?
PfM18AAP inh-1: 43.8*; Rce1 inhib: inactive; Kir21 inh: -0.25; DNA FID counter: -9.2; PfM18AAP inh-2: -1.0; CTSL1 confirm: 1.1

Results for CS(=O)(=O)N(CC(=O)N1CCN(Cc2ccccc2)CC1)c1cccc(F)c1 ?
PfM18AAP inh-1: 4.8; Rce1 inhib: inactive; Kir21 inh: 0.56; DNA FID counter: -16.0

Results for COc1ccccc1N/N=C/c1c(CO)cnc(C)c1O ?
PfM18AAP inh-1: 6.5; Rce1 inhib: inactive; Kir21 inh: 0.02; DNA FID counter: 14.9

Results for Cc1cc2ccc(C)c(C)c2nc1SCC(=O)c1cccs1 ?
PfM18AAP inh-1: -0.2; Rce1 inhib: inactive; Kir21 inh: 0.82; DNA FID counter: -4.0

Results for Cc1ccc(C(=O)NC(=S)Nn2cnnc2)cc1 ?
PfM18AAP inh-1: 83.6*; Rce1 inhib: inactive; Kir21 inh: 0.9; DNA FID counter: -4.4; PfM18AAP inh-2: 60.3*; CTSL1 confirm: -2.4

How did CCOc1ccc(CCNC(=O)COC(=O)c2c(C)nn(-c3ccccc3)c2C)cc1OCC do in these assays?
PfM18AAP inh-1: 6.2; Rce1 inhib: inactive; Kir21 inh: 0.19; DNA FID counter: -58.8

Results for COc1ccc(S(=O)(=O)c2c(O)cc(C)c(NS(=O)(=O)c3ccccc3)c2C)cc1 ?
PfM18AAP inh-1: 1.3; Rce1 inhib: inactive; Kir21 inh: -0.29; DNA FID counter: -14.2

What do the screens show for `CC1CCN(CCCNC(=O)C2CC(=O)N(CCc3ccccc3)C2)CC1` (configuration not stated)?
PfM18AAP inh-1: -1.0; Rce1 inhib: inactive; Kir21 inh: 1.39; DNA FID counter: -3.9

What do the screens show for `O=C(NCc1ccco1)c1ccc(CS(=O)Cc2ccc(Cl)cc2)o1` (configuration not stated)?
PfM18AAP inh-1: 4.7; Rce1 inhib: inactive; Kir21 inh: -0.23; DNA FID counter: -19.9

Results for O=C(NC(=S)NNS(=O)(=O)c1ccccc1)c1ccc([N+](=O)[O-])cc1 ?
PfM18AAP inh-1: 50.3*; Rce1 inhib: inactive; Kir21 inh: 1.7; DNA FID counter: 8.7; PfM18AAP inh-2: -9.1; CTSL1 confirm: 4.2

Results for Oc1cccc(/C=N/N=C/c2cccc(O)c2O)c1O ?
PfM18AAP inh-1: 41.8*; Rce1 inhib: inactive; Kir21 inh: 0.55; DNA FID counter: -1.4; PfM18AAP inh-2: 7.1; CTSL1 confirm: -0.9

What do the screens show for `Cc1ccc2cccc(OCC(=O)Nc3ccc4c(c3)OCO4)c2n1`?
PfM18AAP inh-1: -8.8; Rce1 inhib: inactive; Kir21 inh: -0.67; DNA FID counter: -11.6

Results for Cc1cc(N2C(=O)C(O)=C(C(=O)c3cccs3)C2c2cccc(O)c2)no1 (configuration not stated) ?
PfM18AAP inh-1: 25.2; Rce1 inhib: inactive; Kir21 inh: 0.71; DNA FID counter: 2.6

Compound activity from PubChem.
